Screens deposited in PubChem by Sanford-Burnham Center for Chemical Genomics.
The full list was thinned out, with hits kept by preference.
Artemis endo inh: Artemis (human) endonuclease inhibition; Q96SD1; recombinant Artemis, quenched FAM hairpin cleavage fluorescence; inhibition, % at 10 µM; 0.78% of 30,000 active; AID 686954;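 active = at 10 µM dose, at least 30% inhibition, measured as corrected fluorescence normalized to stimulator and neutral control wells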
Target sequence (Q96SD1 whole entry, looked up): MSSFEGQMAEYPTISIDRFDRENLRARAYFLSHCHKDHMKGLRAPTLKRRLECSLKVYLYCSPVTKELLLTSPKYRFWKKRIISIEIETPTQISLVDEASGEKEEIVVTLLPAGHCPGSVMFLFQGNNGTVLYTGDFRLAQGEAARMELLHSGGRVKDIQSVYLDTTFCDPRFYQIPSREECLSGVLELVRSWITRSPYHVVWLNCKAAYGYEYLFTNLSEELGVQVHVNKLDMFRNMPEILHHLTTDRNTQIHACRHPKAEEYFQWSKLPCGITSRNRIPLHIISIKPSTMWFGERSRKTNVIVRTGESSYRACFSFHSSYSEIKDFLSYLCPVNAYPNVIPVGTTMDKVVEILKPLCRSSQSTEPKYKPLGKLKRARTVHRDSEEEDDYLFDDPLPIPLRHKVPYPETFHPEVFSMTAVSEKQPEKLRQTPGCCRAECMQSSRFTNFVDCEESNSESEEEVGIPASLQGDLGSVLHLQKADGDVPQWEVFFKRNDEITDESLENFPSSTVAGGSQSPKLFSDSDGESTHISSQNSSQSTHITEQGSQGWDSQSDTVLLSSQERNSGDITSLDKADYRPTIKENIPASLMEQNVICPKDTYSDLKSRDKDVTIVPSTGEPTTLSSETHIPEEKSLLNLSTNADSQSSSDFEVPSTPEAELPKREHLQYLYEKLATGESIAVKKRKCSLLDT
* hit, by the source's call.

SMILES	Artemis endo inh
S=c1[nH]nc(C2COc3ccccc3O2)o1 (stereo unspecified)	31*
CC1=NN(c2cccc(C(=O)O)c2)C(=O)/C1=C\C=C\c1ccco1	31*
Cc1cc(OCC(=O)N2CCCC2)cc(C)c1Cl	4
Cc1ccc(NCN2C(=O)c3ccccc3C2=O)c(C)c1	-9
CC1CCc2nc(NC(=O)CN3CCOCC3)sc2C1 (stereo unspecified)	7
Cc1cc2nc(C)c(Cc3ccccc3)c(=O)n2[nH]1	2
Cc1[nH]nc2c1C(c1cccc(O)c1)C1=C(CC(C)(C)CC1=O)N2 (stereo unspecified)	2
CC(=O)OCCCCON1C(=O)c2ccccc2C1=O	6
COc1cccc(C2(O)CCN(C(=O)Cc3cccnc3)CC2)c1	-8
CCOC(=O)c1c(C)[nH]c(C=Nc2ccc(OC)cc2)c1O	10
CSc1nnc(-c2ccccc2N=Cc2c(C)[nH]n(-c3ccc4ccccc4c3)c2=O)c(=O)[nH]1	32*
N#Cc1c(N2CCCCC2)nc(N)c2c(N)nc3c(c12)CC(c1ccccc1)O3 (stereo unspecified)	13
Cc1cc(Nc2nc3ccccc3[nH]c2=O)n(-c2ccccc2)n1	4
O=C(NCc1ccco1)c1ccc2snnc2c1	0
COc1ccc(C2NC(=O)NC3=C2CCc2ccccc23)cc1 (stereo unspecified)	44*
c1cncc(-c2nnc3sc(C4CCCCC4)nn23)c1	2
CCn1c(-c2ccccc2Cl)nn(CC(=O)Nc2ccc(OC)cc2)c1=S	5
CCn1c(=O)c(C(=O)NCc2ccccn2)c(O)c2ccccc21	-5
CC(=O)N(CCCCN1C(=O)c2ccccc2C1=O)c1ccc(C)cc1	5
O=C(CCn1cccc1)NCc1ccc(Cl)cc1	0
Cc1ccc(NC2=C/C(=N\S(=O)(=O)c3cccs3)c3ccccc3C2=O)c(C)c1	53*
COc1ccc(C(=O)c2c(C(F)(F)F)oc3c2C(=O)c2ccccc2C3=O)cc1OC	36*
C(/C=C/c1ccco1)=N/N1CCN(c2ccccc2)CC1	0
N=c1c2c(-c3ccccc3)c(-c3ccccc3)n(Cc3ccco3)c2ncn1Cc1ccccc1	9
Cc1ccc(S(=O)(=O)N2CCOCC2)cc1C(=O)N1c2ccccc2Sc2ccccc21	7
SMILES	Artemis endo inh
O=C(c1ccccc1)c1cc2ccccc2o1	-1
C/C(CC(=O)Nc1ccccn1)=N\NC(=O)C(=O)Nc1cccc(Cl)c1C	0
COc1ccc(-n2cnc3c(cnn3CCC#N)c2=N)cc1	-2
Cc1[nH]n2c(=O)cc(C(C)(C)C)nc2c1-c1ccccc1	15
Cc1cccc(C(=O)N2CCN(c3ccc([N+](=O)[O-])c(NCc4ccco4)c3)CC2)c1	28
COc1ccc(O)c(/C=N/Nc2nc(Nc3ccccc3)nc(-n3nc(C)cc3C)n2)c1	102*
Cc1ccc(C(=O)N2CCN(c3ccc([N+](=O)[O-])c(NCc4ccco4)c3)CC2)cc1	31*
CC(C)n1c(=N)c(C(=O)NCCc2ccccc2)cc2c(=O)n3ccccc3nc21	2
COc1cccc(/C=N/NC(=O)c2[nH]c(C)c(C(=O)N/N=C/c3cccc(OC)c3O)c2C)c1O	91*
Cc1cc(=O)n2[nH]c(-c3ccc(Cl)cc3)cc2n1	-1
CC(C)(C)c1csc(NC(=O)Cn2cnc3ccccc3c2=O)n1	7
COC(=O)c1c(C)[nH]c(C(=O)C(C)Sc2nnc(-c3cc(OC)c(OC)c(OC)c3)o2)c1C (stereo unspecified)	6
Cc1ccc(N=Nc2c(N)[nH]n3c(=O)cc(-c4ccccc4)nc23)cc1	48*
COc1cc(/C=N/NC(=O)c2cnn3c(C)cc(-c4ccccc4)nc23)ccc1O	10
CCOC(=O)C1=C(c2cccc(Oc3ccccc3)c2)NC(=S)NC1C (stereo unspecified)	-2
COc1cccc(/C=N/NC(=O)c2ccc(-c3ccccc3)cc2)c1O	13
O=C(NC1CCCCCC1)C1CCCN(S(=O)(=O)c2cccs2)C1 (stereo unspecified)	5
COc1ccc(/C=N/NC(=O)c2nc(-c3ccccc3)cc(-c3ccccc3)n2)cc1	35*
Nc1ccc2nc(-c3ccc(N)c(Cl)c3)[nH]c2c1	22
O=c1c2ccccc2nc(N/N=C/c2ccc(O)cc2)n1O	29
C/C(Cn1nc([N+](=O)[O-])cc1C)=N\NC(=O)c1cccc(Br)c1	-1
Cc1ccc(Nc2nc(N)nc(CN3CCCCCC3)n2)cc1	40*
O=C(Nc1nc(-c2ccco2)c(-c2ccco2)s1)C1CC(=O)N(c2ccc3c(c2)OCCO3)C1 (stereo unspecified)	32*
CCC(C)Oc1ccccc1C1CC(=O)NC2=C1C(=O)CCC2 (stereo unspecified)	-2
Cc1occc1C(=O)NNC(=S)Nc1cccc([N+](=O)[O-])c1	-1
SMILES	Artemis endo inh
c1coc(CNc2nc(N3CCCCC3)nc3ccccc23)c1	6
CCN(CCO)c1ccc(-n2c(N)c(C(=O)OC)c3nc4ccccc4nc32)cc1	-4
O=C(N/N=C/c1ccco1)c1cc(-c2ccc3ccccc3c2)n[nH]1	23
COC(=O)c1[nH]cnc1C(=O)c1ccccc1	-5
O=c1cc(-c2ccccc2)nc2nc(CCc3ccccc3)[nH]n12	0
Nc1nc(CSCCO)nc(Nc2ccccc2)n1	-3
COCCNC(=O)COC(=O)/C=C/c1c(C)nn(Cc2ccc(Cl)cc2Cl)c1Cl	4
Cc1ccccc1N(C(=O)Cn1nnc(-c2cccs2)n1)C(C(=O)NCCC(C)C)c1ccco1 (stereo unspecified)	2
CC(=O)C1=C(O)C(=O)N(CCNCCO)C1c1ccccc1 (stereo unspecified)	-2
COc1cc(OC)c(C(=O)Nc2ncn[nH]2)cc1OC	-4
Cc1[nH]n(-c2ccccc2)c(=O)c1-c1cccc(Cl)c1	7
CCCn1c(SCC(N)=O)nnc1-c1ccco1	1
Cc1ccc(C(=O)N/C(=C\c2ccc(-c3cc(Cl)ccc3Cl)o2)C(=O)NCc2cccnc2)cc1	34*
CCC(=O)Nc1ccc2oc(-c3ccccc3Br)nc2c1	-3
CCOC(=O)c1c(NC(=O)Cn2nnc(-c3ccc(Cl)cc3)n2)sc(CC)c1C	1
COc1cccc(C(=O)NCC(=O)n2nc(C)cc2C)c1	-3
CSc1nc(-c2ccccc2)nn1C(=O)c1ccc(C)cc1	10
COc1cc2c(cc1NC(=O)CN1CCN(S(=O)(=O)c3ccccc3F)CC1)oc1ccccc12	-1
CCN1CCCC1CNS(=O)(=O)c1ccc(C(=O)Nc2ccccc2)cc1 (stereo unspecified)	2
COc1ccc(/C=N/n2cnnc2SCc2ccccc2)cc1	7
Nc1[nH]n2c(=O)c3c(nc2c1N=Nc1ccc(Cl)cc1)CCCC3	30*
Cc1ccc(/C=N\Nc2nc3ccc(Cl)cc3[nH]2)o1	-4
CC1Cc2cc(/C(O)=C3/C(=O)C(=O)N(CC4CCCO4)C3c3ccco3)ccc2O1 (stereo unspecified)	-6
O=C(Nc1nc2ccccc2s1)C1CC(=O)N(c2ccc(Cl)cc2)C1 (stereo unspecified)	5
